proKLK7 act – proKLK7 (human) activation, primary screen. 0.9% of 370,000 active. activation, % at 7 µM. purified proKLK7, EDANS-DABCYL substrate fluorescence; 100% is mature enzyme control, 0% vehicle. AID 652039;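 active = activation above the mean of all tested compounds plus 3 SD, computed per campaign excluding outliers beyond control limits, cut at about 13% in these data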
NRP1-CendR mod – modulators of CendR peptide binding to human neuropilin-1; AID 602438; 0.85% of 360,000 active; inhibition, % at 25 µM; FAM-RPARPAR peptide binding to NRP-1, fluorescence polarization;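 active = inhibition or corrected inhibition above about 18%, plus a signal ratio from 0.5 to 1.5, limit read from the data, passing the limit was not always enough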
ADAM17 inh – inhibitors of human ADAM17 | P78536 | recombinant ADAM17, EDANS/DABCYL FRET peptide cleavage | inhibition, % at 6.95 µM | 0.83% of 370,000 active | AID 720648;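 active = inhibition above the mean of compounds lying between control limits plus 3 SD, set per campaign, cut at about 8.5% in these data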;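 also: 0% = DMSO-only wells as the low control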
HGIII-sPLA2 inh – Inhibits HGIII-sPLA2 liposome hydrolysis, primary screen; AID 743126; inhibition, % at 12.2 µM; QFRET BODIPY PC-A2 liposome hydrolysis, fluorescence; 0.56% of 370,000 active; Q9NZ20;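 active = inhibition above mean plus 3 SD of compounds lying within the high and low control bounds, cut at about 19% in these data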;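 also: 0% = median of test compound wells and 100% = no enzyme DMSO wells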
ADAM10 inh – inhibitors of human ADAM10. inhibition, % at 7 µM. recombinant ADAM10, EDANS/DABCYL FRET peptide cleavage, 3 h. O14672. AID 720582. 0.62% of 370,000 active;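 active = inhibition above a per-campaign cutoff equal to the mean of compounds falling between control-based bounds plus 3 SD, cut at about 20% in these data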;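 also: 0% = DMSO wells while the 100% control is not disclosed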
Target sequence (O14672 214-748 limits assumed): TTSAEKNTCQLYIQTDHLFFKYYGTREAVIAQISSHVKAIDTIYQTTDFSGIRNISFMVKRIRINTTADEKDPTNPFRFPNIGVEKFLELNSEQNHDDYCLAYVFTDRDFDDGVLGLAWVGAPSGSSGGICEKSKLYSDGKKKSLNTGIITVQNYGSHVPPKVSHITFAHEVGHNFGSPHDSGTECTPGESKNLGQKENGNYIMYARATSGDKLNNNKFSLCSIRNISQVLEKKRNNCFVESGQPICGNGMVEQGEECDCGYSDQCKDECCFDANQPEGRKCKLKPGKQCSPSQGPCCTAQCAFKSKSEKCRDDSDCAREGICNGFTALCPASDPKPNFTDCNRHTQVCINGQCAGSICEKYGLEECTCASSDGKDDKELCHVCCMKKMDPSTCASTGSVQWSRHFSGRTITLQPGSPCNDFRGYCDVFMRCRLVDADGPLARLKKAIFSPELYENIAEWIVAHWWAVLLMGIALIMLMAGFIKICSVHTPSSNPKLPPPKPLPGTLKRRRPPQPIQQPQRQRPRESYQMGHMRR
The depositor's hits bear a star; i = inactive; · = no result shown. An excerpt weighted towards active compounds, which were near 3.4% of everything screened.

SMILES | proKLK7 act | NRP1-CendR mod | ADAM17 inh | HGIII-sPLA2 inh | ADAM10 inh
C=CCn1c(COc2ccccc2)nnc1SCC(=O)Nc1ccc(S(=O)(=O)Nc2cc(C)nc(C)n2)cc1 | 0 | · | 1 | -20 | -3
CC1CC(=O)Nc2cc([N+](=O)[O-])ccc2N1 (stereo unspecified) | 0 | 32* | -2 | 9 | -1
CCC(c1nnnn1C1CCCCC1)N(Cc1ccco1)Cc1cc2ccc(OC)cc2[nH]c1=O (stereo unspecified) | 0 | 29* | -8 | 2 | -22
Cc1ccc(NC(=O)CCNC(=O)c2ccc([N+](=O)[O-])cc2)cc1S(=O)(=O)N(C)C | 0 | 39* | -4 | -5 | -2
CC(=O)N1CCCN(S(=O)(=O)c2ccc3c(c2)oc(=O)n3C)CC1 | 0 | · | 1 | 1 | -2
O=C(NCc1ccccc1)O[C@H]1CC[C@@]23CCCN2C(=O)CCC[C@H]3C1 | · | · | -2 | 6 | -1
COC(=O)c1ccn(C(=O)c2ccc(Cl)cc2)n1 | 3 | 28* | -253 | 3 | i
C=CCN(CC=C)C(=S)Nc1ccc2nsnc2c1 | 4 | 30* | -29 | 9 | -84
OCC[C@@H]1C[C@@H](O)[C@H](O)[C@]2(OCc3ccccc32)O1 | 0 | 27* | 0 | 4 | 1
Cc1csc(NC(=O)Nc2ccc(Cl)cc2)n1 | 0 | 26* | -3 | -12 | 7
Cc1noc(C)c1C(=O)N1CCC1(C)C(=O)NS(=O)(=O)c1cccc(Cl)c1 (stereo unspecified) | 0 | 41* | -3 | 8 | -2
CC1(C)Nc2cccc3cccc(c23)N1 | 0 | 3 | -4 | 18 | -4
Cc1cc2c(s1)c1cnn(Cc3cc(F)c(F)cc3F)c(=O)c1n2C | · | · | -1 | 2 | -3
COc1cc(Nc2cccc(-c3ccccc3)n2)cc(OC)c1OC | 0 | 30* | -4 | 0 | -2
O=C(OCCN1CCN(C2CN(Cc3cn(Cc4cccc(F)c4)nn3)S(=O)(=O)C2)CC1)c1cc2ccccc2o1 (stereo unspecified) | 0 | · | -2 | 3 | -4
O=C(CC1CCCC1)N1CC[C@H]2[C@H](CCCN2Cc2ccccc2)C1 | 0 | · | -2 | 1 | 5
Cc1cccc(-n2nc3c(c2NC(=O)c2ccco2)CSC3)c1C | 1 | -79 | 9.1* | 6 | 16
CC(=O)Nc1ccc(S(=O)(=O)N2CCN=C2SCc2cccnc2)cc1 | 0 | 29* | -7 | 4 | -15
O=C(CCc1ccccc1)N[C@H]1[C@H](OCc2ccccc2)CCC[C@@]12C(=O)N(Cc1ccccc1)c1ccccc12 | 0 | · | 3 | -7 | 6
O=C(NCCc1ccccc1)OCc1cn(-c2ccc(F)c(F)c2)nn1 | 0 | · | 1 | 5 | 4
O=C1c2cccc3cccc(c23)C(=O)C1(O)O | 1 | 54* | -4 | -1 | -5
Cc1ccccc1C(=O)Oc1cc(N)n(S(C)(=O)=O)n1 | 0 | 18* | 0 | 1 | -5
CCCCC(C(=O)O)C(C)CC(=O)Nc1ccn(-c2ccccc2)n1 (stereo unspecified) | 0 | 45* | -2 | -8 | 0
O=c1oc2ccccc2c2oc3cc(O)c(O)cc3c12 | 0 | -56 | -3 | 22* | -2
Cc1ccc2nc(SCc3nnc(-c4ccccc4Br)o3)[nH]c2c1 | 0 | 33* | -2 | -28 | 0
SMILES | proKLK7 act | NRP1-CendR mod | ADAM17 inh | HGIII-sPLA2 inh | ADAM10 inh
CCOC(=O)N1CCN(C(=O)C[C@H]2C[C@@]3(C(=O)OC)C(=C[C@H](C(C)(C)C)O[C@@H]3C)N(Cc3ccc4c(c3)OCO4)C2=O)CC1 | 0 | · | 1 | -4 | 3
COc1ccc2c(c1)CNC2CS(=O)(=O)NC1CCCC1 (stereo unspecified) | 0 | · | -15 | 6 | -60
C[C@H](O)[C@@H]1CN2CCc3c([nH]c4c(-c5ccccc5)cccc34)[C@@H]2C[C@@H]1N(C)CC1CCCCC1 | 1 | · | -10 | -4 | -30
Cc1nn(-c2ccccc2)c(N)c1Sc1ccc([N+](=O)[O-])cc1 | 0 | 44* | 3 | -3 | 4
CCc1nc2c(OCc3ccc(C(=O)OC)cc3)cccn2c1N(C)C(=O)CC(C)C | 1 | 26* | -2 | 5 | -4
CC(Nc1nc(-c2ccc(Cl)cc2)cs1)c1nc2cc(Cl)c(N3CCCCC3)cc2n1CCOCCO (stereo unspecified) | 0 | 3 | 7 | -12 | 22*
O=S(=O)(c1cccc2nsnc12)N1CCN(Cc2ccccc2)CC1 | 0 | 19* | -1 | -3 | 2
CCCCC(=O)N[C@H]1CC[C@@]23CCCN2C(=O)CCC[C@H]3[C@H]1CCC | · | · | 0 | -2 | -3
Cc1ccc(NC(=O)N(Cc2ccco2)C(C)c2ccco2)cc1C (stereo unspecified) | 0 | -2 | -1 | -8 | 5
CN1Cc2nnn(Cc3ccccc3)c2-c2cc(F)ccc2S1(=O)=O | 0 | · | -4 | 5 | 0
C=CCN=C1NC(c2cccc(F)c2)C(C(=O)OC)=C(C)N1Cc1cccc(C(F)(F)F)c1 (stereo unspecified) | 0 | · | 0 | -15 | 1
O=C(Nc1ccccc1C(=O)NCc1ccco1)c1ccco1 | -1 | -13 | -2 | -2 | -3
COCCNC(=S)N(C)[C@H]1C[C@H]2c3[nH]c4c(-c5ccc6c(c5)OCO6)cccc4c3CCN2C(=O)[C@H]1[C@H](C)O | 0 | · | -1 | -15 | -15
CCOC(=O)C1(Cc2cccc(F)c2)CCN(Cc2ccon2)CC1 | 0 | 30* | -2 | 0 | -1
N#CCCCc1cn(-c2ccc(-c3noc4c3C(=O)N(CC(=O)N3CCOCC3)CC4)cc2)nn1 | 0 | · | 2 | 5 | 0
N#Cc1cccc(NC(=O)OC2CCC23CCC(c2ccccc2)CC3)c1 (stereo unspecified) | 0 | · | 5 | -6 | 12
O=C(NCC(=O)N1CCC(Cc2ccccc2)CC1)c1ccccc1F | -1 | 32* | -4 | 4 | -6
COc1ccc([C@H]2/C=C\CN(C(=O)c3ccc(C)cc3)[C@@H](C)C(=O)N2Cc2ccc(F)cc2)cc1 | 0 | 9 | 2 | -7 | 15
Nc1[nH]c(C(=O)c2ccccc2)c(-c2ccc(Cl)cc2Cl)c1C(=O)c1cccs1 | · | · | 4 | 5 | 13
COc1cc(C(N)=O)cc(Br)c1OC | -1 | 25* | 1 | 8 | 2
CCn1c(Cc2cccs2)nnc1SCC(=O)c1ccc(Cl)cc1 | 0 | · | 4 | -51 | 9
CN(CCc1ccccc1)C(=O)c1cc2ccccn2n1 | 0 | · | -2 | -3 | -4
Fc1ccc(NC(=S)Nc2cccc3ccccc23)cc1 | -11 | 28* | -39 | 12 | -102
O=C1c2ccccc2NC(c2ccco2)N1/N=C/c1ccco1 (stereo unspecified) | 3 | 18* | -33 | 0 | -99
Cc1cc([N+](=O)[O-])nn1CCCC(=O)Nc1cc(Oc2ccccc2)cc([N+](=O)[O-])c1 | 1 | 3 | 3 | 7 | 8
CCN(C(=O)COC(=O)c1ccc(Sc2ncn[nH]2)c([N+](=O)[O-])c1)c1ccccc1C | 1 | · | 2 | -29 | 6
COc1ccc(CN(CC(O)COCc2ccccc2)S(=O)(=O)c2ccccc2Br)cc1OC (stereo unspecified) | 1 | -2 | 6 | -24 | 7
CCn1c(COc2ccc(C)cc2)nnc1SCC(=O)Nc1ccc(C(=O)OC)cc1 | 0 | · | 1 | -3 | 3

From PubChem BioAssay
